# KCNQ2 block = KCNQ2 (rat) channel inhibition. 1.1% of 310,000 active. O88943. CHO-K1 KCNQ2, FluxOR thallium flux, 20 min; stronger effect = lower value. B-score at 10 µM;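 active = fluorescence ratio B-score at most minus 3 library SDs, with starting brightness B-score within 2 library SDs, cut at about -5.5 in these data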
# KCNQ2 enhance = enhances the rat KCNQ2 potassium channel | O88943 | CHO-K1 KCNQ2, FluxOR thallium flux fluorescence; stronger effect = higher value | 0.54% of 310,000 active | AID 2239 | B-score at 10 µM;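 active = fluorescence ratio B-score at least 3 SD of library B-scores, with initial fluorescence B-score within 3 of them, cut at about 5.3 in these data; same plate scores as AID 2156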;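 note: B-score of peak minus minimum over baseline fluorescence ratio after K+ and Tl+ stimulus; positive B-score means potentiation of KCNQ2 with more thallium influx and brighter signal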
# KCNQ2 block conf = rat KCNQ2 channel inhibition, confirmatory screen | shares compounds with KCNQ2 block | KCNQ2-expressing cells, thallium flux; stronger effect = lower value | activity change, negative = inhibition, % at 10 µM | 57% of 1,000 active | AID 493025
# KCNQ1 spec = KCNQ2 inhibitor that also affects human KCNQ1 channel; KCNQ1-expressing cells, FluxOR thallium flux fluorescence; stronger effect = lower value; shares compounds with KCNQ2 block; 15% of 1,000 active; activity change, negative = inhibition, % at 10 µM;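 active = activity change at least 3 SD of negative controls below their mean in both duplicate wells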;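 note: CHO cells stably transfected with KCNQ1 and depolarized by potassium stimulus; peak minus minimum fluorescence over baseline after thallium addition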
# Target sequence (P51787 whole entry, looked up): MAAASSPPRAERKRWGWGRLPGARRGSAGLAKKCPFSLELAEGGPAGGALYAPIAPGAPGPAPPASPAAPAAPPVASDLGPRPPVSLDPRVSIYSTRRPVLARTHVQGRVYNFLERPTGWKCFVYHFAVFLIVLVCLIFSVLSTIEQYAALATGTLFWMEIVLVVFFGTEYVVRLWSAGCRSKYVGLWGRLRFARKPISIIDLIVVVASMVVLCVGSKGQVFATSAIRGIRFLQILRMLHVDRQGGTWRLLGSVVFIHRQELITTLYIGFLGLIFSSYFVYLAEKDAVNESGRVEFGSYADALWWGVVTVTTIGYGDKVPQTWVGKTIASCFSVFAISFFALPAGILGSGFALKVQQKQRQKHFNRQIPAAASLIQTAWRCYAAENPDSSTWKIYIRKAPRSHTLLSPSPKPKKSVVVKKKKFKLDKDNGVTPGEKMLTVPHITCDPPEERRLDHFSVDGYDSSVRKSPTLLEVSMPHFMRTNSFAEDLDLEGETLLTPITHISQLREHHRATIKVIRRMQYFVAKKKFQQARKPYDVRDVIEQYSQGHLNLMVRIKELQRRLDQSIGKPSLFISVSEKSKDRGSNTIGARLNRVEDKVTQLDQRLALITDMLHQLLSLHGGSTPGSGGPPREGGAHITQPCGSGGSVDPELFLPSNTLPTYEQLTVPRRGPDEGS
# CHO parental ctr = counter-screen for KCNQ2 inhibitors: effect in parental CHO cells; AID 493029; 14% of 1,000 active; activity change, % at 10 µM; shares compounds with KCNQ2 block; thallium flux counter-screen; stronger effect = lower value
# KCNQ2 patch conf = rat KCNQ2 inhibition confirmed by electrophysiology; shares compounds with KCNQ2 block; KCNQ2-expressing cells, automated patch clamp current; calls only at 10 µM; 49% of 550 active; AID 588531
# A number is an active result; 0 = inactive; - = no result given; + = active, no number. Hits are enriched below; roughly 1.6% of the tested compounds scored in any of these assays. Unless noted, the rule behind the calls is not given here.
SMILES,KCNQ2 block,KCNQ2 enhance,KCNQ2 block conf,KCNQ1 spec,CHO parental ctr,others
Cc1nc2ccc(NC(=O)c3cccc(S(=O)(=O)N(C)c4ccccc4)c3)cc2s1,0,-,-,-,-,
CCOC(=O)N1CCC(NC(=O)CSCc2cnn(-c3ccccc3)c2-n2cccc2)CC1,0,0,-,-,-,
O=C1NC2(CCN(Cc3ccccc3)CC2)Oc2ccccc21,0,-,-,-,-,
CC(=O)Nc1ccc(S(=O)(=O)N(Cc2ccccc2)c2ccccc2F)cc1,0,0,-,-,-,
CCN(Cc1ccccc1)S(=O)(=O)c1ccc2c(c1)NC(=O)CC(=O)N2,0,-,-,-,-,
O=C(Nc1ccccc1)Nc1cccc(C(F)(F)F)c1,0,-,-,-,-,
CC(C)(C)c1ccc(C(=O)NCCNC(=O)c2ccco2)cc1,0,-,-,-,-,
O=C(O)CCC(=O)NNc1nc(-c2ccccc2)c2cc(Cl)ccc2n1,0,-,-,-,-,
Cc1ccc(C(=O)NCC(c2ccco2)N2CCc3ccccc3C2)cc1 (configuration not stated),-6.7,0,0,0,0,
N#CCSc1nc2c(c(=O)n1Cc1ccco1)C1(CCCC1)Cc1ccccc1-2,0,-,-,-,-,
CN(C)C(=O)CSc1nc(-c2cccs2)c(-c2cccs2)[nH]1,0,0,-,-,-,
Cc1ccc(-c2cc(C(=O)N3CCC(C)CC3)c3ccccc3n2)cc1,-8.3,0,-29%,0,0,KCNQ2 patch conf=0
O=C(OC1CO[C@H]2O[C@@H]1[C@H](OC(=O)c1ccccc1)[C@H]2OC(=O)c1ccccc1)c1ccccc1 (some centres not stated),0,-,-,-,-,
COc1ccc(CNC(=O)CN2C(=O)CC(c3ccccc3)=Nc3ccccc32)cc1,0,-,-,-,-,
Cc1ccc(NC(=S)NCc2ccc(S(N)(=O)=O)cc2)c(C)c1,0,0,-,-,-,
COC(=O)c1ccc(OC)c(Cn2c(=O)n(C)c(=O)c3ccccc32)c1,0,-,-,-,-,
COC(=O)C1=C(Cn2cnc3ccccc32)NC(=O)NC1c1cc(C)ccc1C (configuration not stated),0,0,-,-,-,
O=C(CN1CCCc2ccccc21)NCCc1ccc(Cl)cc1,-11,0,-34%,0,0,KCNQ2 patch conf=+
CN(C)C(CNC(=O)c1ccc(-c2ccccc2)cc1)c1ccccc1 (configuration not stated),-6.63,0,0,0,0,
O=C(/C=C/c1ccc([N+](=O)[O-])cc1)NCc1ccco1,0,0,-,-,-,
COc1ccc(Sc2ccccc2CN(C)C)cc1OC,0,0,-,-,-,
Cc1cc(Cl)ccc1OC(C)C(=O)NCCCCc1ccccc1 (configuration not stated),-7.29,0,-31.5%,0,0,KCNQ2 patch conf=+
OCc1cn(-c2ccccc2)nc1-c1ccc(-c2nn(-c3ccccc3)cc2CO)cc1,0,0,-,-,-,
CC(=O)NCCc1nc2ccccc2n1Cc1cccc(C)c1,0,-,-,-,-,
COc1ccc(Br)cc1CN(C)C(=O)c1ccccc1OCc1c(C)noc1C,-8.6,0,0,0,0,
SMILES,KCNQ2 block,KCNQ2 enhance,KCNQ2 block conf,KCNQ1 spec,CHO parental ctr,others
COc1ccccc1N1CCN(/N=C/c2cccc(Cl)c2)CC1,-7.03,0,-29.5%,0,0,KCNQ2 patch conf=+
O=C(NC1CCCc2ccccc21)c1cccc(S(=O)(=O)N2CCOCC2)c1 (configuration not stated),0,-,-,-,-,
COc1cc(C2Sc3ccccc3NC3=C2C(=O)OC3)cc(OC)c1OC (configuration not stated),0,-,-,-,-,
CCC(=O)Nc1c(C)cc(C)cc1Cl,0,0,-,-,-,
Cc1ccc(S(=O)(=O)N2CCCCC2)cc1NC(=O)COC(=O)C1=COCCO1,0,0,-,-,-,
COc1cccc(OCC(O)CN2CCc3ccccc3C2)c1 (configuration not stated),0,0,-,-,-,
COc1cc(COCC(O)CN2CCc3ccccc3C2)cc(OC)c1OC (configuration not stated),0,0,-,-,-,
O=C(CCl)NC(=O)NC12CC3CC(CC(C3)C1)C2,0,0,-,-,-,
COc1ccc(C(C#N)N2CCC(c3ccccc3)=N2)cc1 (configuration not stated),0,-,-,-,-,
C=CCOc1ccc(CNn2cn[nH]c2=S)cc1,0,0,-,-,-,
Oc1ccc2ccccc2c1CN1CCN(C/C=C/c2ccccc2)CC1,0,0,-,-,-,
COc1cc(-c2nc3cccc(C)n3c2NCC2CCCO2)ccc1O (configuration not stated),-8.6,0,0,0,0,
COc1ccc(Cl)cc1NC(=O)C(C)N(C)Cc1cccc(Cl)c1Cl (configuration not stated),-7.3,0,0,0,0,
Cc1ccccc1OCC(=O)Nc1ccccc1N1CCCCC1,-10,0,-26%,0,0,KCNQ2 patch conf=+
CN1CCN/C1=C(/C(Cl)=C(Cl)Cl)[N+](=O)[O-],0,-,-,-,-,
CNc1ncnc2sc(-c3ccccc3)cc12,0,0,-,-,-,
Cc1ccccc1NC(=O)COC(=O)CCc1ccccc1,0,-,-,-,-,
O=S(=O)(c1ccc(Cl)s1)N1CCC(Cc2ccccc2)CC1,-7.43,0,0,0,0,
O=S(=O)(c1ccc(Br)s1)N1CCC(Cc2ccccc2)CC1,-9.3,0,0,0,0,
Cc1csc2nc(CSc3ccc(Cl)cc3)cn12,-10.7,0,-37.5%,-43.0%,-35.0%,KCNQ2 patch conf=+
C=CCn1c(=O)c(C(=O)NCCc2ccccc2)c(O)c2ccccc21,-6.86,0,0,0,0,
CC(=O)Cc1nsc(Nc2ccc(Cl)cc2)n1,0,0,-,-,-,
CN(CCOc1ccccc1)S(=O)(=O)c1ccc2oc3ccccc3c2c1,-7.8,0,-16%,0,0,KCNQ2 patch conf=0
Cc1cc(Cl)ccc1OC(C)C(=O)NCCc1ccc2c(c1)OCCO2 (configuration not stated),0,-,-,-,-,
CCN(Cc1ccc(OC)c(COC)c1)CC1CCCN(CCc2cccc(OC)c2)C1 (configuration not stated),0,0,-,-,-,
SMILES,KCNQ2 block,KCNQ2 enhance,KCNQ2 block conf,KCNQ1 spec,CHO parental ctr,others
COc1cc(OC)c(OC)cc1CN(C)C(c1ccccc1)c1nnnn1-c1ccccc1C (configuration not stated),0,-,-,-,-,
COc1cccc(C2=CC(=O)CC(C)(C)C2)n1,0,0,-,-,-,
O=C(CNC(=O)c1ccccc1)Oc1cccc(Cl)c1,0,-,-,-,-,
COc1cc(C(=O)NC(=S)Nc2ccccc2N2CCOCC2)cc(OC)c1OC,0,-,-,-,-,
O=C(CSC1=NS(=O)(=O)c2cc(F)ccc2N1)Nc1ccccc1,0,-,-,-,-,
Cc1ccc2cc(C(c3nnnn3C3CCCC3)N3CCOCC3)c(=O)[nH]c2c1C (configuration not stated),-9.5,0,0,0,0,
Cn1cc(Br)c(C(=O)N/N=C/c2cc3ccccc3nc2Cl)n1,0,-,-,-,-,
COc1ccc(N(C)C(=O)c2cc3c(Cl)nc4ccccc4c3s2)cc1,-9.52,0,-39.0%,-40.0%,-37.0%,KCNQ2 patch conf=+
Cc1cccc(-c2nnc(SCc3ccc(C#N)cc3)n2Cc2ccco2)c1,-8.8,0,-26%,0,0,
CC(=O)c1ccc(S(=O)(=O)N2CCN(C(=O)CSc3ccc(F)cc3)CC2)cc1,0,0,-,-,-,
Cc1ccc(C(C)NC(=O)c2ccncc2)cc1C (configuration not stated),0,0,-,-,-,
CCOC(=O)c1c(NC(=O)CCc2ccc(CC)o2)sc(C)c1C,-8.2,0,0,0,0,
CCOc1cc(CNCCO)cc(Br)c1OCc1ccc(Cl)cc1,-8.1,0,0,0,0,
Cc1cc(C)c2sc(NC(=O)C3CC3)nc2c1,0,-,-,-,-,
Cc1ccc(C(O)(c2ccccc2)c2ccccc2C(C)N(C)C)c(C)c1 (configuration not stated),-8.95,0,-31.0%,0,0,KCNQ2 patch conf=+
Oc1c(Cl)cc(Cl)cc1/C=N/c1nc(-c2ccc(Cl)cc2)cs1,0,0,-,-,-,
